According to paper PMC4336329 (PLoS ONE, 2015):
In all, about 310,000 compounds went through this assay and about 14,000 (4.5%) showed an effect of 50% or more. Effects have a minus sign here. Only a selection was taken, and strong results are over-represented in it overall.

molecular target: human ether-à-go-go-related gene (hERG) potassium channel (human, UniProt Q12809); assay: primary screen, population patch clamp on CHO cells stably expressing hERG; higher = less effect of the substance
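Note: peak tail current of the secondary pulse compared with the same well before compound.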

Sequence of human ether-à-go-go-related gene (hERG) potassium channel (Q12809 whole entry, looked up): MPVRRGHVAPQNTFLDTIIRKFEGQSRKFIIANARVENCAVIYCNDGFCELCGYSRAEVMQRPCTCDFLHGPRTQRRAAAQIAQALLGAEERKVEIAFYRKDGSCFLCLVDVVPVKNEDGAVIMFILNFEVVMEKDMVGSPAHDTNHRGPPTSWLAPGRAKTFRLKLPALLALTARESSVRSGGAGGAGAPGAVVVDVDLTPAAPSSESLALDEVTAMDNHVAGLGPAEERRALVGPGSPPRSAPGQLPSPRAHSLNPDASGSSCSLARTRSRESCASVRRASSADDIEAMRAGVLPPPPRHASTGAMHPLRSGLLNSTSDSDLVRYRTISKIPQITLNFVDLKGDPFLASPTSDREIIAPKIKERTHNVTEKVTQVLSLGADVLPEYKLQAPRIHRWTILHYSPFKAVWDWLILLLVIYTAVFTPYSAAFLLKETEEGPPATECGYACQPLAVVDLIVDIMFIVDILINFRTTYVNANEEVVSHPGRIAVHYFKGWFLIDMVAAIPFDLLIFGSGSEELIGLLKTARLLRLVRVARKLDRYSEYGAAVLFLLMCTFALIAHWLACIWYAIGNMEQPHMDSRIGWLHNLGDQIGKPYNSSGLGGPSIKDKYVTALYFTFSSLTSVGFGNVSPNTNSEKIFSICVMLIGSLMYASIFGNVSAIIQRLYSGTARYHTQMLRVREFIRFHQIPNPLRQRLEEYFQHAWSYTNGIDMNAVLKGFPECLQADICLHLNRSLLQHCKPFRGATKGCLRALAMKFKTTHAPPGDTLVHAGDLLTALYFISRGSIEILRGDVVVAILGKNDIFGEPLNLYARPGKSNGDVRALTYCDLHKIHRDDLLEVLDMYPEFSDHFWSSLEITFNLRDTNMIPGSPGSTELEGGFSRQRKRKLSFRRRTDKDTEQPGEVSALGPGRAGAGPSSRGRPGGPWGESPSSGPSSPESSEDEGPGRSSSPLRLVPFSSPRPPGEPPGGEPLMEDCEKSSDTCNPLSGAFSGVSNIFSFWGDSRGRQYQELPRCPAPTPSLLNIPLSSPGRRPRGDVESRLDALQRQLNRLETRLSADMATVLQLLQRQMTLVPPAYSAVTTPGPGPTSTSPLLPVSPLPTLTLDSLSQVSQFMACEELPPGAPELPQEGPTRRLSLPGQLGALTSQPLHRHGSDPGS

Point of comparison: `CCOC(=O)c1cc2c(ccn2C)n1Cc1ccccc1C`, “hERG current change (%, negative = inhibition) at 10uM” value 11.8%. Against it:
- Cn1c(COc2cccc3cccnc23)nnc1SCC(=O)O — lower, 9.13%
- Cc1cccc(C)c1NC(=O)CCS(=O)(=O)c1cccc2nsnc12 — lower, -4.59%
- CN1C(=O)CC(c2ccccc2)C1=O (stereo not drawn) — lower, 3.18%
- Cc1cc(NCCc2ccccc2F)n2ncnc2n1 — lower, -1.21%
- Cc1cc(C)cc(N(C(=O)Cc2cccs2)C(C(=O)NC2CCCC2)c2ccc(C)o2)c1 (stereo not drawn) — lower, 2.77%
- COC(=O)c1cc2c(ccn2-c2ccc(F)cc2)n1Cc1cccc(OC)c1 — lower, 0.0373%
- O=C(CCC(=O)N1CCN(c2ccc(F)cc2)CC1)c1ccc(Cl)cc1 — lower, -55.8%
- O=C(O)CCC(=O)N1CCN(c2ccc(C(=O)c3ccc(F)cc3)cc2)CC1 — lower, 0.927%
- Cc1ccc(-c2ccc(=O)n(CCC(=O)N3CCN(c4ccccc4)CC3)n2)cc1 — lower, -49.1%
- O=C(CCC(=O)N1CCN(c2ccc(F)cc2)CC1)N1CCN(c2ccc(F)cc2)CC1 — lower, -43.9%
- O=C(CCn1nc(-c2ccccc2)ccc1=O)N1CCN(c2ccccc2)CC1 — lower, -11.2%
- O=C(CCn1nc(-c2ccccc2)ccc1=O)N1CCN(c2ccccn2)CC1 — lower, -53.1%
- CC(C)CN(C(=O)COC(=O)c1ccc([N+](=O)[O-])o1)C1CCS(=O)(=O)C1 (stereo not drawn) — lower, -31.8%
- CC(C)COC(=O)N1CC(O)CC1C(=O)O (stereo not drawn) — higher, 25.3%
- CCCC(=O)Nc1nnc(SCC(=O)N2C(C)CCCC2C)s1 (stereo not drawn) — lower, -50.1%
- COCC(=O)Nc1nnc(SCC(=O)N2C(C)CCCC2C)s1 (stereo not drawn) — higher, 15.2%
- CC(=O)Nc1nnc(SCC(=O)N2C(C)CCCC2C)s1 (stereo not drawn) — higher, 12.9%
- COCCn1cnnc1SCC(=O)Nc1cccc(S(=O)(=O)N2CCCCCC2)c1 — lower, -60.3%
- Cc1ccc(S(=O)(=O)N2CCCCC2)cc1NC(=O)CSc1ncn[nH]1 — higher, 12%
- Cc1ccc(S(=O)(=O)N2CCCCC2)cc1NC(=O)CSc1nncn1-c1ccccc1 — lower, -35.2%
- O=C(CSc1ncn[nH]1)Nc1cccc(S(=O)(=O)N2CCCCCC2)c1 — lower, -77.1%
- Cn1cnnc1SCC(=O)Nc1cccc(S(=O)(=O)N2CCCCCC2)c1 — lower, -17.4%
- COc1ccc(-n2cnnc2SCC(=O)Nc2cc(S(=O)(=O)N3CCCCC3)ccc2C)cc1 — lower, -84%
- COc1ccc(-n2cnnc2SCC(=O)Nc2cccc(S(=O)(=O)N3CCCCC3)c2)cc1 — lower, -18.5%
- O=C(CSc1ncn[nH]1)Nc1ccc(S(=O)(=O)N2CCCC2)cc1 — higher, 14.5%
- COCCn1cnnc1SCC(=O)Nc1cccc(S(=O)(=O)N2CCCCC2)c1 — lower, -17.8%
- CCC1(OC(=O)CN)C(=O)OCc2c1cc1n(c2=O)Cc2cc3ccccc3nc2-1.Cl (stereo not drawn) — lower, 8.16%
- CC(=O)c1cccc(NC(=O)/C(=C\c2ccco2)NC(=O)c2cccs2)c1 — lower, -9.8%
- CCOC(=O)N1CCN(C(=O)C(C)N(c2ccccc2)S(C)(=O)=O)CC1 (stereo not drawn) — higher, 25.1%
- O=C(O)CC(CC(=O)Nc1ccc(C(=O)O)cc1)c1ccccc1 (stereo not drawn) — higher, 12.9%
- Cc1ccc(-n2c(=O)c3sccc3n(CC(=O)NC3CCCCC3)c2=O)cc1 — lower, 9.86%
- O=C(COC(=O)c1cnccn1)NCc1ccc(Cl)cc1 — lower, -3.54%
- COCCN(C(=O)Cc1cccs1)C(C(=O)NC1CCCC1)c1cc(OC)c(OC)c(OC)c1 (stereo not drawn) — lower, 8.79%
- Cc1nn(-c2ccccn2)c2c1C(c1ccncc1)C1=C(CC(C)(C)CC1=O)N2 (stereo not drawn) — lower, -50.8%
- Cc1ccc(C2C3=C(CCCC3=O)Nc3c2c(C)nn3-c2ccccn2)o1 (stereo not drawn) — lower, 1.07%
- CCO.Cc1nn(-c2ccccn2)c2c1C(c1ccsc1)C1=C(CCCC1=O)N2 (stereo not drawn) — lower, -16.1%
- CC(C)(C)[C@H]1C=C(C(=O)NCc2ccccc2)O[C@@H](OCc2ccc(CO)cc2)C1 — lower, -12.9%
- COc1ccc(N(C(=O)c2snc(C(N)=O)c2N)C(C(=O)NC2CCCC2)c2cc(OC)ccc2OC)c(OC)c1 (stereo not drawn) — higher, 20.9%
- CC1=C(C#N)C(NC(=O)C2CC2)(C(F)(F)F)C(=O)N1 (stereo not drawn) — lower, -2.06%
- COc1cccc(-n2c(=S)sc3c(=O)n(-c4ccccc4C)c(SCC(=O)O)nc32)c1 — higher, 16.5%
- N/C(=N\O)c1ccc(Oc2ccccc2Cl)c([N+](=O)[O-])c1 — lower, -9.72%
- CCC1=Nc2cc(C(=O)NCCN3CCCC3)ccc2Sc2ccccc21 — lower, -52.1%
- CCC1=Nc2cc(C(=O)NCCN3CCOCC3)ccc2Sc2ccc(C)cc21 — lower, -82.3%
- CCC1=Nc2cc(C(=O)NCCN3CCOCC3)ccc2Sc2ccccc21 — lower, -15.3%
- CCCC1=Nc2cc(C(=O)NCCN3CCOCC3)ccc2Sc2ccc(C)cc21 — lower, -34.3%
- CCC1=Nc2cc(C(=O)NCCN3CCCC3)ccc2Sc2ccc(C)cc21 — lower, -29%
- CCCC1=Nc2cc(C(=O)NCCN3CCCC3)ccc2Sc2ccccc21 — lower, -21.2%
- Cc1cccc(NC(=O)COc2ccccc2C(=O)NC(C)c2ccccc2)c1 (stereo not drawn) — lower, -8.56%
- Cc1onc(-c2ccccc2)c1C(=O)N/N=C/c1ccc(O)c([N+](=O)[O-])c1 — lower, 9.34%
- CCCCn1c(O)c(N=NC(=O)c2ccccc2NS(=O)(=O)c2cccs2)c2ccccc21 — lower, -2.54%
- O=C(CSc1nncn1-c1ccccc1)Nc1c(F)cccc1F — lower, 3.19%
- NC(N)=NS(=O)(=O)c1ccc(N/C=C/C(=O)c2ccc(Cl)c(Cl)c2)cc1 — higher, 17.3%
- Cc1ccc(NC2CCCN(C(=O)c3ccccc3N3CCOCC3)C2)cc1C (stereo not drawn) — lower, -0.641%
